Sampled rows, rich in hits. Any-hit rate of the full collection: about 10%.
GLS inhibitor: blocks human kidney-isoform glutaminase activity; Potency, µM (highest dose often 45.5 µM), most hits filed as inhibitors; GLS enzymatic activity, qHTS titration; O94925; hit rate 0.21% among 410,000
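Read-out is an Amplex red fluorescence increase coupled through glutamate oxidase and HRP, measured before and after 30 min room-temperature incubation. hKGA is in 45 mM KH2PO4 (pH 8.2) with 0.02% Tween-20; glutamine added as 1mM solution.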
G9a block: G9a (human) methyltransferase inhibition | Q96KQ7 | G9a H3K9 monomethylation, AlphaScreen, 2 h | Potency, µM (titrated, usually from 102 µM), hits mostly inhibitors | hit rate 8.8% among 350,000 | AID 504332; note: nearly all actives have a fitted effect of over 75% in size
Target sequence (Q96KQ7 913-1193 limits assumed): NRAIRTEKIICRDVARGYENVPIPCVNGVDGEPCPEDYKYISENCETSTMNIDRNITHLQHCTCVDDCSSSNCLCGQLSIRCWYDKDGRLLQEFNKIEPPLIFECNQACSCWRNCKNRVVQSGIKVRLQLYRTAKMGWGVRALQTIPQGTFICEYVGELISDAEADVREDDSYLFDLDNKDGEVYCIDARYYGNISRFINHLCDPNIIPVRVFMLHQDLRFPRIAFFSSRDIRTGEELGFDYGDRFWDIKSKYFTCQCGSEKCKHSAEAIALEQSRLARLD
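Compounds were preincubated with 20 nM G9a for 15 min, after which biotinylated H3K9 peptide (500 nM) and SAM (20 uM) started a 2 h room-temperature reaction. Monomethylated product was quantified by antibody-based AlphaScreen chemiluminescence.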
JMJD2A Tudor: blocks the human JMJD2A Tudor domain; AlphaScreen JMJD2A-Tudor / H3K4me3 peptide binding; O75164; Potency, µM (series often up to 114 µM), actives largely listed as inhibitors; AID 504339; hit rate 4.4% among 390,000; note: nearly all actives have a fitted effect of over 50% in size
HP1b binding inh: HP1-beta chromodomain-methylated histone interaction inhibition; P83916; AlphaScreen HP1-beta / biotin-H3K9me3 peptide binding; Potency, µM (top dose mostly 114 µM), hits mostly inhibitors; hit rate 0.56% among 390,000; note: nearly all actives have a fitted effect of over 70% in size
Target sequence (P83916 whole entry, looked up): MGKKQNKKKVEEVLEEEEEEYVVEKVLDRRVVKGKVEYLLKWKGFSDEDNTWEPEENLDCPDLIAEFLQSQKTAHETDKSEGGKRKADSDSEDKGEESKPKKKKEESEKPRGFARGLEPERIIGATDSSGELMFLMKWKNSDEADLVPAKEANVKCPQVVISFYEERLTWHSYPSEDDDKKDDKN
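AlphaScreen: HP1-beta (50 nM) preformed 30 min with biotin-H3(1-18)K9me3 peptide (50 nM) in PBS pH 7.4, 0.01% Tween-20. Compound added for 30 min at RT, then streptavidin donor/nickel chelate acceptor beads (10 ug/mL) for 30 min.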
L3MBTL1 block: inhibitors of human L3MBTL1; Q9Y468; AlphaScreen L3MBTL1–H3K9me1 peptide binding; Potency, µM (doses to about 57.1 µM), usual class: inhibitors; hit rate 0.66% among 230,000; note: nearly all actives have a fitted effect of over 60% in size
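L3MBTL1 50 nM + b-AHA-H3(1-15)K9me1 75 nM, 30 min RT; compound added, 30 min RT; streptavidin donor/Ni-chelate acceptor beads 10 ug/mL each final, 30 min RT dark; AlphaScreen read.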
BAZ2B inh: inhibitors of human BAZ2B bromodomain. AlphaScreen BAZ2B-H3K14Ac peptide displacement. Potency, µM (series often up to 114 µM), most hits filed as inhibitors. hit rate 4.4% among 360,000. AID 504333; note: nearly all actives have a fitted effect of over 60% in size
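AlphaScreen displacement: compounds (up to 110uM) incubated 30 min at room temperature with a preformed 50 nM BAZ2B/50 nM biotinylated H3K14Ac peptide complex in PBS pH 7.4 with Tween-20. Donor and acceptor beads at 10 ug/mL final added, 20 min light-protected before reading.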
A number is an active result; – = inactive; ? = inconclusive; · = no result given; [ ] = another dose, or the depositor's remark. Calls come from the whole dose curve; as a rule, active = well fitted curve in the direction sought with a large enough effect; inconclusive = small, poorly fitted or top-dose-only effect, or another doubt; inactive = no such curve, though single readings can be large; an effect the other way counts as inactive or inconclusive.

SMILES	GLS inhibitor	G9a block	JMJD2A Tudor	HP1b binding inh	L3MBTL1 block	BAZ2B inh
CCCC(=O)Nc1nnc(S(=O)(=O)N2CCCC2)s1	–	·	–	–	–	–
Cc1ccsc1/C=C1/SC(N2CC(C)OC(C)C2)=NC1=O (stereo not given)	–	45µM	–	–	–	–
COc1ccc(NC(=S)N(CCC(C)C)C2CCN(C(C)C)CC2)cc1	–	–	–	–	·	–
CC(C)c1ccc(S(=O)(=O)N2CCN(C(=O)[C@@H]3CCCN3C(=O)c3cccs3)CC2)cc1	–	45µM	–	–	–	–
CCOC(=O)c1c(/N=C/N(C)C)sc2c1CCC2	–	–	–	–	–	?
O=C(O)c1c2c(nc3ccc(S(=O)(=O)N4CCC(C(=O)N5CCCCC5)CC4)cc13)CCCC2	–	50.1µM	–	–	·	?
COc1cccc(CC(=O)OC(C)C(=O)Nc2ccc(N3CCOCC3)cc2)c1 (stereo not given)	–	50.1µM	–	–	–	–
CC(C)c1ccccc1NC(=O)CNCCOc1ccccc1F	–	–	28.2µM	?	·	50.1µM
Cc1cc(C(=O)NNc2ccccc2F)no1	–	40µM	–	–	–	–
O=[N+]([O-])c1ccc(COc2ccc(CNc3ccccc3)cc2)cc1	–	–	–	–	–	?
CCCSc1nc2sc3c(c2c(=O)n1-c1ccc(C)c(Cl)c1)CCN(C(C)=O)C3	–	?	–	–	·	–
S=c1sscc1-c1ccccc1	–	·	32µM	20µM	·	·
O=C(CCCn1c(=S)[nH]c2ccsc2c1=O)NCc1ccco1	–	?	56µM	–	–	?
COc1ccc(NC(=O)c2ccc(NC(=O)c3nc4nc(C)cc(C)n4n3)cc2)cc1	–	35.5µM	–	–	–	–
N#C/C(=C\c1ccc(N2CCOCC2)c([N+](=O)[O-])c1)c1nc2ccccc2[nH]1	–	–	?	–	–	35µM
Cn1c(SCc2ccccc2)nnc1-c1ccncc1	–	?	–	–	–	–
O=C(O)c1nc(N2CCCC2)ncc1Cl	–	–[12.7 µM]	–	–	·	–
CCSC1=N/C(=C\c2ccc(C(=O)O)cc2)C(=O)S1	–	?	–	–	–	?
Cc1cc(-c2csc(N)n2)c(C)n1-c1ccc(Cl)c(Cl)c1	–	20µM	56.2µM	?	–	?
FC(F)(F)c1ccccc1/C=N/n1c(COc2ccccc2)n[nH]c1=S	–	20µM	?	?	·	?
CN(C)c1ccc(C(=O)C(O)c2ccccc2Cl)cc1 (stereo not given)	–	·	–	–	·	·
COc1cccc(N2CCN(C(=O)c3ccc4nc[nH]c4c3)CC2)c1	–	?	–	–	·	–
CCS(=O)(=O)N1CCN(S(=O)(=O)c2ccc3ccccc3c2)CC1	–	·	–	–	–	–
N/C(=N\OS(=O)(=O)c1ccc2ccccc2c1)c1ccccn1	–	5.01µM	5.01µM	–	–	20µM
O=C(c1cc(C2CC2)nn1-c1ccccc1)N1CCN(c2ccccc2O)CC1	?	·	–	–	–	·
SMILES	GLS inhibitor	G9a block	JMJD2A Tudor	HP1b binding inh	L3MBTL1 block	BAZ2B inh
Cc1cc(NS(=O)(=O)c2ccc(Nc3nc(-c4ccc(C)c(C)c4)cs3)cc2)no1	–	?	56µM	–	–	?
COc1cccc2sc(N(Cc3cccnc3)C(=O)C3CCCCC3)nc12	–	–	–	–	·	–
CC(C)(C)NC(=O)C(c1ccncc1)N(Cc1ccco1)C(=O)c1ccc(-c2ccccc2)[nH]1 (stereo not given)	–	22µM	50µM	?	–	?
COc1ccc(CN2CCN(C(=O)c3ccco3)CC2)cc1	–	–	–	–	–	–
c1cncc(CNc2ncnc3ccc(-c4ccco4)cc23)c1	·	?	·	·	–	–
O=C(NC(=S)Nc1cc(S(=O)(=O)N2CCOCC2)ccc1N1CCOCC1)c1ccco1	–	–	–	–	–	–
Cc1cc2ccc(C)c(C)c2nc1SCC(=O)c1cccs1	–	–	–	–	–	–
CCc1ccc(C(=O)c2cn(CC(=O)Nc3ccc4c(c3)OCO4)c3ccc(OC)cc3c2=O)cc1	–	14µM	8.9µM	–	·	79µM
COc1cc(/C=C(/C#N)c2nc3ccccc3[nH]2)ccc1OCC(=O)Nc1ccccc1C(C)C	–	–[0.501 µM]	–	–	–	50.1µM
O=C(c1cccc(N2C(=O)c3ccccc3C2=O)c1)N1CCCCCC1	–	22µM	–	–	·	?
CCC(C(=O)NC1CCCC1)N(C(=O)Cn1nnc(-c2ccc(C)o2)n1)c1ccc(OC)cc1 (stereo not given)	–	–	–	–	·	–
O=C(c1ccc2c(=O)n(-c3ccccc3)c(=O)[nH]c2c1)N1CCN(Cc2cccs2)CC1	·	·	–	–	·	·
Cc1ccc(C)c(NC(=S)NNc2ccc(F)cc2F)c1	–	45µM	32µM	?	·	20µM
Cc1ccc(Nc2nc3ccccc3s2)c(C)c1	–	–	–	–	–	–
C=C1c2ccccc2NC(=S)N1Cc1ccc2c(c1)OCO2	–	32µM	–[11.4 µM]	–	–	–
O=C(c1nc2ccccn2c1CN1CCN(c2ccccc2O)CC1)N1CCCC1	3.5µM	·	–	–	–	?
Cc1ccc2sc(N(CCCN(C)C)C(=O)c3ccc(S(=O)(=O)N4CCOCC4)cc3)nc2c1C	–	50µM	–	–	–	–
Cc1ccc(/C=N/n2c(C3CCCCC3)n[nH]c2=S)cc1	–	10µM	?	–	·	–
Cc1ccc(S(=O)(=O)c2nc(-c3ccc(F)cc3)oc2SCC(=O)NC2CCCCC2)cc1	–	–	–	–	·	–
COc1ccc(C2/C(=C(/O)c3ccc4c(c3)CC(C)O4)C(=O)C(=O)N2CCCn2ccnc2)cc1 (stereo not given)	–	?	?	–	·	?
Cc1ccc(S(=O)(=O)Nc2ccc3c(c2)c(C(=O)OC(C)C)c(C)n3S(=O)(=O)c2ccc(C)cc2)cc1	–	–	–	–	·	–
CCOC(=O)c1ccc(Nc2nc(C(=O)OCC)nc3ccccc23)cc1	–	–	–	–	–	–
COc1cccc(CNC(=O)c2ccc(CS(=O)Cc3ccc(Cl)cc3)o2)c1 (stereo not given)	–	–	–	–	·	–
COc1ccc(-c2nc(C#N)c(N3CCC(C)CC3)o2)cc1	–	14µM	?	–	·	5µM
O=C(NC(=S)NNC(=O)c1ccccc1O)c1cccnc1	–	13µM	56µM	–	?	?

Assay outcomes: PubChem BioAssay, National Center for Advancing Translational Sciences (NCATS)
